Results published in the supplement of paper PMC7411054.
Where a name gives a salt, the structure may show the parent alone.

Columns and labels:
Details in all cases: treatment time: 24 h
HepG2-ACTB-RAB5A = assay: lowest phenotypically active concentration; higher = less potent
Summary of the method: (§1)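 Each of fifteen gene-edited A549, HepG2 and WPMY1 reporter lines, marked with BFP for segmentation and GFP and RFP/FusionRed, was treated in four wells at 0.3, 1, 3 or 9 µM for 24 h prior to live imaging. Normalisation of per-well live-cell features used solvent control wells. Deviation needed ≥3 of 4 wells beyond the 95th percentile of control Euclidean distances, and reproducibility needed a median replicate Pearson correlation above the 95th percentile of non-replicates. Both were required for phenotypic activity.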

HepG2-CANX-COX4 = assay: as above
Summary of the method: as §1

HepG2-TP53BP1-CLTA = assay: as above
Summary of the method: as §1

HepG2-TUBA1B-RELA = assay: as above
Summary of the method: as §1

WPMY1-ACTB-RAB5A [1] = assay: as above
Summary of the method: as §1

WPMY1-CANX-COX4 = assay: as above
Summary of the method: as §1

WPMY1-GM130-SQSTM1 = assay: as above
Summary of the method: as §1

WPMY1-TP53BP1-CLTA = assay: as above
Summary of the method: as §1

WPMY1-TUBA1B-RELA = assay: as above
Summary of the method: as §1

WPMY1-ACTB-RAB5A [2] = assay: phenotypically active (imaging signature differs from DMSO and reproducible) at any of 0.3-9 uM (binary (1 = active, 0 = inactive)); higher = active
Summary of the method: as §1

SMILES | lowest phenotypically active concentration (HepG2-ACTB-RAB5A) | lowest phenotypically active concentration (HepG2-CANX-COX4) | lowest phenotypically active concentration (HepG2-TP53BP1-CLTA) | lowest phenotypically active concentration (HepG2-TUBA1B-RELA) | lowest phenotypically active concentration (WPMY1-ACTB-RAB5A [1]) | lowest phenotypically active concentration (WPMY1-CANX-COX4) | lowest phenotypically active concentration (WPMY1-GM130-SQSTM1) | lowest phenotypically active concentration (WPMY1-TP53BP1-CLTA) | lowest phenotypically active concentration (WPMY1-TUBA1B-RELA) | phenotypically active (WPMY1-ACTB-RAB5A [2])
Cc1ccc(NC(=O)CCCCCC(=O)Nc2ccccc2N)cc1 | 1 µM | 9 µM | 3 µM | 9 µM | 9 µM | 3 µM | 9 µM | 3 µM | 9 µM | 1 (active)
CN(C)c1ccc(C(=O)NCCCCCCC(=O)NO)cc1 | ≤ 0.3 µM | ≤ 0.3 µM | 1 µM | ≤ 0.3 µM | 1 µM | ≤ 0.3 µM | ≤ 0.3 µM | ≤ 0.3 µM | ≤ 0.3 µM | 1 (active)
Cc1n[nH]c2ccc(-c3cncc(OC[C@@H](N)Cc4ccccc4)c3)cc12 | ≤ 0.3 µM | ≤ 0.3 µM | ≤ 0.3 µM | ≤ 0.3 µM | ≤ 0.3 µM | ≤ 0.3 µM | ≤ 0.3 µM | ≤ 0.3 µM | ≤ 0.3 µM | 1 (active)
COc1cc2nc(-c3cc(F)ccc3O)nc(N[C@@H]3CNC[C@H]3C(C)(C)O)c2cc1OC | 1 µM | 1 µM | 1 µM | 1 µM | 1 µM | 1 µM | 1 µM | 1 µM | 1 µM | 1 (active)
CCN(CC)c1ccc(/C=N/NC(=O)c2ccncc2)c(O)c1 | ≤ 0.3 µM | ≤ 0.3 µM | ≤ 0.3 µM | 1 µM | ≤ 0.3 µM | ≤ 0.3 µM | ≤ 0.3 µM | ≤ 0.3 µM | 1 µM | 1 (active)
CC(C)c1cc(-c2n[nH]c(=O)n2-c2ccc3c(ccn3C)c2)c(O)cc1O [ganetespib] | ≤ 0.3 µM | ≤ 0.3 µM | ≤ 0.3 µM | ≤ 0.3 µM | ≤ 0.3 µM | ≤ 0.3 µM | ≤ 0.3 µM | ≤ 0.3 µM | ≤ 0.3 µM | 1 (active)
N#Cc1c(C2CCNCC2)cc(-c2c(O)cccc2OCC2CC2)nc1N | 9 µM | 9 µM | 9 µM | 9 µM | 3 µM | 3 µM | 9 µM | 9 µM | 9 µM | 1 (active)
CC(=C/[C@@H](C)C(=O)c1ccc(N(C)C)cc1)/C=C/C(=O)NO [Trichostatin A] | ≤ 0.3 µM | ≤ 0.3 µM | ≤ 0.3 µM | ≤ 0.3 µM | ≤ 0.3 µM | ≤ 0.3 µM | ≤ 0.3 µM | ≤ 0.3 µM | ≤ 0.3 µM | 1 (active)
CN1CCN(c2ccc(OC(F)(F)F)c(Nc3ncc4c(n3)-c3c(c(C(N)=O)nn3CCO)CC4)c2)CC1 | ≤ 0.3 µM | ≤ 0.3 µM | ≤ 0.3 µM | ≤ 0.3 µM | ≤ 0.3 µM | 1 µM | 1 µM | ≤ 0.3 µM | ≤ 0.3 µM | 1 (active)
COc1ccc(S(=O)(=O)Nc2cccnc2Nc2ccc(O)cc2)cc1 | 1 µM | 1 µM | 1 µM | 1 µM | ≤ 0.3 µM | ≤ 0.3 µM | 1 µM | ≤ 0.3 µM | ≤ 0.3 µM | 1 (active)
O=C(CCCc1ccc(-c2ccccc2F)cc1)Nc1ccc(O)cc1 | 3 µM | 3 µM | 9 µM | 3 µM | 1 µM | 1 µM | 1 µM | 1 µM | 1 µM | 1 (active)
NC(=O)Nc1sc(-c2ccc(F)cc2)cc1C(N)=O | 9 µM | 3 µM | 9 µM | 9 µM | 9 µM | 9 µM | 9 µM | 9 µM | 9 µM | 1 (active)
CN(C)CC(=O)N1CCC[C@@H](n2nc(-c3ccc(Oc4ccccc4)cc3)c3c(N)ncnc32)C1 | 1 µM | 3 µM | 1 µM | 1 µM | 3 µM | 9 µM | 3 µM | 3 µM | 3 µM | 1 (active)
CNC1CCC2(C)C(=CCC3C2CCC24CN(C)C(C)C2CCC34)C1 (stereo not drawn) [Isoconessimine] | 1 µM | 9 µM | 1 µM | 1 µM | 1 µM | 3 µM | 3 µM | 3 µM | 3 µM | 1 (active)
Cc1cc(Nc2nc(N[C@@H](C)c3ncc(F)cn3)ncc2Cl)n[nH]1 | 1 µM | 3 µM | ≤ 0.3 µM | 1 µM | 3 µM | 9 µM | 9 µM | 3 µM | 3 µM | 1 (active)
C[C@@H]1COCCN1c1cc(C2(S(C)(=O)=O)CC2)nc(-c2cccc3[nH]ccc23)n1 | ≤ 0.3 µM | 1 µM | 1 µM | 1 µM | ≤ 0.3 µM | ≤ 0.3 µM | 1 µM | 1 µM | 3 µM | 1 (active)
COc1cc(/C=C/C(=O)N2CCC=CC2=O)cc(OC)c1OC [Piperlongumine] | 3 µM | 3 µM | 9 µM | 3 µM | 9 µM | 9 µM | 3 µM | 9 µM | 9 µM | 1 (active)
COc1cc(Br)c(Nc2nc(-c3c(C)nc4ncccn34)cs2)c(Br)c1 | 1 µM | 1 µM | 1 µM | 1 µM | 1 µM | 1 µM | 1 µM | 3 µM | 1 µM | 1 (active)
O=C(CCCCCN1C(=O)c2cccc3cccc(c23)C1=O)NO [Scriptaid] | ≤ 0.3 µM | 1 µM | ≤ 0.3 µM | ≤ 0.3 µM | 1 µM | 1 µM | 1 µM | 1 µM | 1 µM | 1 (active)

SMILES | lowest phenotypically active concentration (HepG2-ACTB-RAB5A) | lowest phenotypically active concentration (HepG2-CANX-COX4) | lowest phenotypically active concentration (HepG2-TP53BP1-CLTA) | lowest phenotypically active concentration (HepG2-TUBA1B-RELA) | lowest phenotypically active concentration (WPMY1-ACTB-RAB5A [1]) | lowest phenotypically active concentration (WPMY1-CANX-COX4) | lowest phenotypically active concentration (WPMY1-GM130-SQSTM1) | lowest phenotypically active concentration (WPMY1-TP53BP1-CLTA) | lowest phenotypically active concentration (WPMY1-TUBA1B-RELA) | phenotypically active (WPMY1-ACTB-RAB5A [2])
O=C(c1cccc(Cl)c1F)N1CCN(Cc2cccc(Nc3nccs3)n2)CC1 | ≤ 0.3 µM | ≤ 0.3 µM | ≤ 0.3 µM | ≤ 0.3 µM | 1 µM | 9 µM | 3 µM | ≤ 0.3 µM | 1 µM | 1 (active)
O=C(CCCCCCC(=O)Nc1ccccc1)NO | 1 µM | 1 µM | 3 µM | 1 µM | 1 µM | ≤ 0.3 µM | 1 µM | 1 µM | 1 µM | 1 (active)
COc1cc2c(Nc3ccc(Br)cc3F)ncnc2cc1OCC1CCN(C)CC1 [vandetanib] | 3 µM | 3 µM | 3 µM | 1 µM | 3 µM | 3 µM | 3 µM | 9 µM | 3 µM | 1 (active)
COc1cc(C)c(Sc2cnc(NC(=O)c3ccc(CNC(C)C(C)(C)C)cc3)s2)cc1C(=O)N1CCN(C(C)=O)CC1 (stereo not drawn) | 3 µM | 3 µM | 3 µM | 3 µM | 3 µM | 3 µM | 3 µM | 3 µM | 3 µM | 1 (active)
C[C@@H](N)[C@H]1CC[C@H](C(=O)Nc2ccncc2)CC1 | 3 µM | 1 µM | 1 µM | 3 µM | 1 µM | 1 µM | 1 µM | 9 µM | 1 µM | 1 (active)
COc1ccc(N(C)c2nc(C)nc3ccccc23)cc1 [MPC 6827 hydrochloride] | ≤ 0.3 µM | ≤ 0.3 µM | ≤ 0.3 µM | ≤ 0.3 µM | ≤ 0.3 µM | ≤ 0.3 µM | ≤ 0.3 µM | ≤ 0.3 µM | ≤ 0.3 µM | 1 (active)
CC(=O)Nc1ccc(C(=O)Nc2ccccc2N)cc1 | 3 µM | 1 µM | 1 µM | 3 µM | 3 µM | 3 µM | 3 µM | 3 µM | 9 µM | 1 (active)
CN1CCC(=C2c3ccccc3CC(=O)c3sccc32)CC1 [ketotifen] | 9 µM | 9 µM | 9 µM | 3 µM | 9 µM | 9 µM | 9 µM | 9 µM | 9 µM | 1 (active)
C[C@@H]1CN(CC(=O)Nc2ccc3c(c2)Cc2cccc(-c4cc(=O)cc(N5CCOCC5)o4)c2S3)C[C@H](C)O1 | 1 µM | 3 µM | 3 µM | 3 µM | 3 µM | 3 µM | 3 µM | 3 µM | 9 µM | 1 (active)
CC(=O)c1c(C)c2cnc(Nc3ccc(N4CCNCC4)cn3)nc2n(C2CCCC2)c1=O | ≤ 0.3 µM | ≤ 0.3 µM | ≤ 0.3 µM | ≤ 0.3 µM | 9 µM | 3 µM | 9 µM | 9 µM | 9 µM | 1 (active)
Cn1cc(-c2[nH]c3cc(NC(=O)[C@H](N)C4CCCCC4)cc4c3c2C=NNC4=O)cn1 | 1 µM | 3 µM | 3 µM | 1 µM | ≤ 0.3 µM | ≤ 0.3 µM | ≤ 0.3 µM | ≤ 0.3 µM | ≤ 0.3 µM | 1 (active)
C=CC(=O)N1CCC[C@@H](n2nc(-c3cccc(C(=O)Nc4ccc(C(C)C)c(C)c4)c3)c3c(N)ncnc32)C1 | 1 µM | 1 µM | 1 µM | 1 µM | 1 µM | 3 µM | 3 µM | 9 µM | 3 µM | 1 (active)
CN1CCN(C(=O)CN[C@H]2C[C@@H]2c2ccc(OCc3ccccc3)cc2)CC1 [RN 1 dihydrochloride] | 9 µM |  | 9 µM | 3 µM | 9 µM | 9 µM | 9 µM | 9 µM | 9 µM | 1 (active)
C=CC(=O)Nc1cccc(Nc2nc(Nc3ccc(Oc4ccnc(C(=O)NC)c4)cc3)ncc2F)c1 | 9 µM |  | 9 µM | 9 µM | 3 µM | 9 µM | 9 µM |  |  | 1 (active)
CN(C)CCCN1c2ccccc2Sc2ccc(Cl)cc21 [chlorpromazine] |  | 9 µM | 9 µM | 9 µM | 9 µM | 9 µM |  | 9 µM | 9 µM | 1 (active)
CN1CCCC(n2nc(Cc3ccc(Cl)cc3)c3ccccc3c2=O)CC1 (stereo not drawn) [azelastine] | 9 µM |  | 9 µM | 9 µM | 9 µM | 9 µM | 9 µM | 9 µM | 9 µM | 1 (active)
O=C(NOC[C@H](O)CO)c1ccc(F)c(F)c1Nc1ccc(I)cc1F | ≤ 0.3 µM | ≤ 0.3 µM | ≤ 0.3 µM | ≤ 0.3 µM | 1 µM |  | 3 µM | 1 µM |  | 1 (active)
N#CC[C@@H](C1CCCC1)n1cc(-c2ncnc3[nH]ccc23)cn1 [ruxolitinib-(S)] |  | 9 µM | 9 µM | 9 µM | 9 µM | 9 µM |  |  | 3 µM | 1 (active)
CO[C@H]1C[C@@H]2CC[C@@H](C)[C@@](O)(O2)C(=O)C(=O)N2CCCC[C@H]2C(=O)O[C@H]([C@H](C)C[C@@H]2CC[C@@H](OC(=O)C(C)(CO)CO)[C@H](OC)C2)CC(=O)[C@H](C)C=C(C)[C@@H](O)[C@@H](OC)C(=O)[C@H](C)C[C@H](C)C=CC=CC=C1C [Temsirolimus] | ≤ 0.3 µM | 1 µM | ≤ 0.3 µM | 1 µM | ≤ 0.3 µM | ≤ 0.3 µM | ≤ 0.3 µM | ≤ 0.3 µM | 3 µM | 1 (active)
